# Rows were chosen to be rich in hits. Some 0.84% of all compounds tested hit in one or more screens of this group.
# SRC1 TRFRET art = TR-FRET artefact, counter-screen to PPARgamma/SRC-1 agonist assay. 99,000 tested, 0.34% active. AID 1051. TR-FRET detection artefact counter-screen, emission ratio; active compounds read high. TR-FRET ratio at 8 µM; in the data active = TR-FRET ratio above about 2300
# TR-FRET SRC-2 ct = counter-screen for PPARgamma SRC-2 recruitment agonists: TR-FRET artefact | AID 1049 | 200,000 tested, 0.4% active | TR-FRET ratio at 8 µM | active compounds read high
# PPARg SRC-3 ag = promotes SRC-3 coactivator recruitment by human PPARgamma | P37231 | biochemical PPARgamma/SRC-3 coactivator recruitment assay | activation, % at 8 µM | 200,000 tested, 0.26% active | AID 731; in the data active = activation above about 23%;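 note: 0% = DMSO and 100% = reference agonist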
# Target sequence (P37231 whole entry, looked up): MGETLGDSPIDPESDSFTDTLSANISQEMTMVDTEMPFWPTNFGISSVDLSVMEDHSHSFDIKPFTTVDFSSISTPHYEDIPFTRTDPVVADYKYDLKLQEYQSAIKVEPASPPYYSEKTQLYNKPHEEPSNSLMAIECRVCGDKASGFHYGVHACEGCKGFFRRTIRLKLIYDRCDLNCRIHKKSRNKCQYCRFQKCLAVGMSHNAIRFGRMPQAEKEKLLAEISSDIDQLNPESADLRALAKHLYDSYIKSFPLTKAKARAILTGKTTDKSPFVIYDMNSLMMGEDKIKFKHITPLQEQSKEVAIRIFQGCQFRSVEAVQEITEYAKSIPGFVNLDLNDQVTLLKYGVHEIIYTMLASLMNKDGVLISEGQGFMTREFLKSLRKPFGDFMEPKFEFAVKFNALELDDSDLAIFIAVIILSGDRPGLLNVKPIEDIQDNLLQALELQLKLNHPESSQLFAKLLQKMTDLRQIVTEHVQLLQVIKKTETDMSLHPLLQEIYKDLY
# SRC3 TRFRET art = TR-FRET artefact, counter-screen to PPARgamma/SRC-3 agonist assay | PPARgamma/SRC-3 format; active compounds read high | TR-FRET ratio at 8 µM | 99,000 tested, 0.39% active | AID 1048
# PPARg SRC2 recr = PPARgamma-driven SRC-2 recruitment agonism; P37231; PPARgamma LBD-SRC-2 recruitment, biochemical; activation, % at 8 µM; 200,000 tested, 0.34% active; in the data active = activation above about 22%;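 note: 0% = vehicle and 100% = reference agonist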
# PPARg SRC-1 ag = promotes SRC-1 coactivator recruitment by human PPARgamma; PPARgamma-SRC-1 coactivator recruitment biochemical assay; AID 631; 200,000 tested, 0.41% active; activation, % at 8 µM; in the data active = activation above about 19%;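 note: 0% = DMSO and 100% = reference agonist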
# Numbers without * were called inactive; . = no result shown. Cut-off read from the data, not from the text of the source, unless noted: active = TR-FRET ratio above about 2000; inactive = the rest.
SMILES,SRC1 TRFRET art,TR-FRET SRC-2 ct,PPARg SRC-3 ag,SRC3 TRFRET art,PPARg SRC2 recr,PPARg SRC-1 ag
N#CC(C#N)=c1ccc2c(c1)NC1(CCCCC1)N=2,.,1919,29*,.,28*,39*
COc1ccccc1C(=O)NCC(=O)OCC(=O)c1ccc2c(c1)-c1ccccc1C2,1947,1874,8,2088*,16,4
Nc1ccc(-c2cn3cccnc3n2)cc1,1719,1474,12,2118*,9,1
O=c1[nH]n(-c2ccccc2)c(=O)c2ccccc12,1771,1664,4,1715,2,20*
CC(=O)Nc1cccc(-c2nnc(SCC(=O)n3c4c(c5ccccc53)CCCC4)n2C)c1,.,1367,-3,.,-1,3
O=C(CN1C(=O)c2ccccc2S1(=O)=O)Nc1ccccc1,.,1472,-5,.,-7,-6
COc1ccc2nc(C)cc(SCC(=O)Nc3c(C)cc(C)cc3C)c2c1,.,1613,7,.,12,32*
Oc1ccc(NCc2cccc(OCc3ccc(F)cc3)c2)cc1,1688,1856,3,1598,-1,23*
O=C(Nc1cccnc1)c1cc(-c2ccc3c(c2)OCO3)on1,.,1992*,19,.,20,12
COc1cccc(OC)c1-c1nn2c(-c3cc(-c4ccccc4)n[nH]3)nnc2s1,.,1895,8,.,9,20*
COc1ccc([N+](=O)[O-])cc1NC(=O)COC(=O)c1ccccn1,1863,1548,4,1404,2,2
Cn1c(C(=O)NCCCN2CCN(c3ccccc3F)CC2)cc2c(=O)n(C)c3ccccc3c21,.,1516,-3,.,-11,-4
CC(=O)Nc1ccc(NC(=O)/C=C/c2ccccc2)cc1,2103,1730,5,1660,4,3
COc1ccc(-n2c(O)c(/C=N/NS(=O)(=O)c3cccc([N+](=O)[O-])c3)c3ccccc3c2=O)cc1OC,1942,1428,6,1532,-5,22*
N#CC(c1nc2ccccc2nc1N1CCCC1)S(=O)(=O)c1ccccc1 (centres undefined),.,1401,-8,.,-6,10
CC(=O)Nc1ccc(C(=O)Nc2nc(-c3cccnc3)cs2)cc1,1713,1466,1,1482,-5,11
COc1ccc(C2CC(c3ccc4ccccc4c3)=NN2C(=O)CSc2ncccn2)cc1 (centres undefined),1782,1608,-4,2117*,9,3
CN1/C(=C\C(=O)COC(=O)CNC(=O)c2ccc3ccccc3c2)C(C)(C)c2ccccc21,3406*,2236*,2,3346*,12,-2
O=S(=O)(c1ccc(Cl)cc1)N1CCCC1c1nc(-c2ccc(Cl)cc2)no1 (centres undefined),.,1734,11,.,3,5
Cc1cc(O)ccc1N=Cc1c(C(F)(F)F)[nH][nH]c1=O,1800,1808,10,1708,8,7
Cc1c(Cl)sn(-c2ccc(Cl)cc2)c1=O,1707,1317,4,1367,0,-6
CCN(CC)S(=O)(=O)c1cc(NC(=O)c2ccc(Br)s2)ccc1C,2789*,1640,7,1805,14,0
CCc1cc2c(=O)c(-c3nc(C)cs3)coc2cc1OC(C)C(=O)NCCO (centres undefined),5866*,2120*,3,1621,25*,138*
O=C(Cc1nc2ccccc2[nH]c1=O)c1ccccc1,1925,1531,8,1680,5,22*
CCn1c(O)c(/C=C2\C=Nc3ccccc32)sc1=Nc1ccccc1,.,1406,6,.,4,1
SMILES,SRC1 TRFRET art,TR-FRET SRC-2 ct,PPARg SRC-3 ag,SRC3 TRFRET art,PPARg SRC2 recr,PPARg SRC-1 ag
CC(=O)Nc1ccc(C(=O)Nc2nc(-c3ccccn3)cs2)cc1,1947,1977*,-1,1655,2,7
CSc1nc(SCC(=O)NC(c2ccccc2)c2ccccc2)c2c3c(sc2n1)CN(C)CC3,.,2069*,4,.,8,8
O=C(c1cc(-c2ccccn2)nc2c(Cl)cccc12)N1CCN(C(=O)C2CCCO2)CC1 (centres undefined),.,1733,0,.,1,5
Cc1ccc(C)c(N2CCN(C(=O)CCCn3c(=S)[nH]c4cc5c(cc4c3=O)OCO5)CC2)c1,.,2000*,11,.,10,9
Cc1ccc(CC2SC(N)=NC2=O)cc1 (centres undefined),1732,1565,-2,1513,-1,0
Cc1nc2ccccc2c(=O)n1NC(=O)c1ccco1,.,2082*,7,.,12,-2
Cc1ccc(-n2c(N)c(C(=O)N3CCN(C)CC3)sc2=S)cc1,.,1307,30*,.,-4,3
OCC#CCSc1nnc(-c2ccc(Br)cc2)o1,.,1717,6,.,11,13
CCn1c(-c2nn(C)cc2Cl)n[nH]c1=S,2020,1771,-1,1469,5,0
CCn1cc(S(=O)(=O)Nc2ccccc2C(F)(F)F)cn1,1890,1708,2,1619,23*,9
O=[N+]([O-])c1ccc(COc2cccc(CNc3ccc(F)cc3)c2)cc1,1914,1394,-4,1639,-3,-2
Cc1cc(=O)c2cc(Cl)ccc2[nH]1,.,1770,6,.,-3,6
COCc1c(C(=O)OC)nnn1-c1ccccc1,.,1401,12,.,-4,94*
CCCNC(=O)c1ccc(C2SCC(=O)N2CCc2ccccc2)cc1 (centres undefined),1578,1634,1,1448,-4,2
O=C(Nc1ccc(C(=O)O)cc1)Nc1ccc(F)cc1F,1873,1570,0,1624,-2,11
O=C(Nc1ccc(Cl)cc1)Nc1ccc(S(=O)(=O)Nc2ncccn2)cc1,1792,1569,4,1543,7,4
COc1ccc(/C(N)=N/OC(=O)CN(C)S(=O)(=O)c2ccc(C)cc2)cc1,1999,1857,5,1722,4,22*
CCc1nc(SCC(=O)NCCc2ccccc2)c2oc3ccccc3c2n1,.,2202*,3,.,13,-4
O=C(Nc1cccnc1)c1sc2cccc(F)c2c1Cl,1937,1497,3,1729,5,7
O=C(N/N=C/C=C\c1ccccc1[N+](=O)[O-])c1ccco1,1928,1978*,6,1595,3,14
COc1ccc(CCN(C)S(=O)(=O)c2ccc(Cl)nc2)cc1OC,1881,1975*,3,1616,0,7

# Screening data (PubChem)
